Tau fil binding = qHTS Assay for Tau Filament Binding; recombinant tau filaments, thioflavin S fluorescence, 15 h; filaments grown with octadecylsulfate alongside compound; AID 596, 2007; 71,000 tested, 2% active; Potency, µM (titrated, usually from 57.1 µM), for the others: top-dose activity change, negative = inhibition;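 further: actives lower thioflavin S fluorescence by blocking filaments or displacing dye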
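Tau 2 uM in ThS buffer dispensed; compound added; 60 uM ODS added (finals 1 uM tau, 30 uM ODS); 15 h 37 C; fluor ex450/em510.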
Pol III holo inh = qHTS Assay for Inhibitors of DNA Polymerase III Holoenzyme System; reconstituted DNA polymerase III holoenzyme replication, biochemical; Potency, µM (highest dose often 57.1 µM), for inactives: at the top dose activity change, negative = inhibition; 71,000 tested, 0.25% active; AID 603, 2007
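Reconstituted *E. coli* holoenzyme (0.35 nM Pol III, 1 nM beta, 154 nM SSB, 2 nM primase) was preincubated with compound for 15 min at RT. Synthesis on 1.4 nM ssM13Gori ran 35 min, then was stopped with PicoGreen/EDTA and read as dsDNA fluorescence.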
ERK AVP inh = qHTS Assay for Inhibitors of the ERK Signaling Pathway using a Homogeneous Screening Assay; Potency, µM (highest dose often 57.5 µM), for the others: top-dose activity, negative = inhibition, most hits filed as inhibitors; AID 995, 2007; 72,000 tested, 0.99% active; HEK293-V1b, vasopressin-stimulated pERK AlphaScreen; further: nearly all actives have a fitted effect of over 55% in size
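Overnight-seeded V1b-HEK293 cells in 1% FBS got compound, then vasopressin (25 nM final, 5 min, 37C), then lysis buffer. AlphaScreen detection of phospho-ERK; activity normalized to basal and full-stimulation controls.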
PK Bst = Pyruvate Kinase | purified pyruvate kinase, luminescence ATP production; ribose 5-phosphate activator present at AC10 | Potency, µM | 51,000 tested, 1.2% active | AID 361, 2006; in the data active means potency below about 11 µM; inconclusive means mostly about 12 µM to 25 µM;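 the screen sought inhibitors and activators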;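 further: scaled between full activation by ribose 5 phosphate and full inhibition by luteolin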
Luciferase inh = qHTS Assay for Inhibitors of Firefly Luciferase. purified firefly luciferase, luminescence, 8 min. Potency, µM (doses to about 57.1 µM), for inactives: top-dose activity change, negative = inhibition, hits mostly inhibitors. 72,000 tested, 2.2% active; further: nearly all actives have a fitted effect of over 40% in size
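Firefly luciferase (PKLight detection mix) with 10 uM ATP in pH 7.2 imidazole buffer (KCl, MgCl2, Tween 20, BSA). Compounds tested across a concentration series (qHTS). Luminescence read after 8 min at ambient temperature.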
15-hLO inh = qHTS Assay for Inhibitors of 15-hLO (15-human lipoxygenase). purified 15hLO-1, xylenol orange hydroperoxide absorbance. AID 887, 2007. 74,000 tested, 1.4% active. Potency, µM (titrated, usually from 57.1 µM), inactives show at the top dose activity change, negative = inhibition, most hits filed as inhibitors. Polyunsaturated fatty acid lipoxygenase ALOX15 (Homo sapiens), P16050; further: nearly all actives have a fitted effect of over 55% in size
Target sequence (P16050 whole entry, looked up): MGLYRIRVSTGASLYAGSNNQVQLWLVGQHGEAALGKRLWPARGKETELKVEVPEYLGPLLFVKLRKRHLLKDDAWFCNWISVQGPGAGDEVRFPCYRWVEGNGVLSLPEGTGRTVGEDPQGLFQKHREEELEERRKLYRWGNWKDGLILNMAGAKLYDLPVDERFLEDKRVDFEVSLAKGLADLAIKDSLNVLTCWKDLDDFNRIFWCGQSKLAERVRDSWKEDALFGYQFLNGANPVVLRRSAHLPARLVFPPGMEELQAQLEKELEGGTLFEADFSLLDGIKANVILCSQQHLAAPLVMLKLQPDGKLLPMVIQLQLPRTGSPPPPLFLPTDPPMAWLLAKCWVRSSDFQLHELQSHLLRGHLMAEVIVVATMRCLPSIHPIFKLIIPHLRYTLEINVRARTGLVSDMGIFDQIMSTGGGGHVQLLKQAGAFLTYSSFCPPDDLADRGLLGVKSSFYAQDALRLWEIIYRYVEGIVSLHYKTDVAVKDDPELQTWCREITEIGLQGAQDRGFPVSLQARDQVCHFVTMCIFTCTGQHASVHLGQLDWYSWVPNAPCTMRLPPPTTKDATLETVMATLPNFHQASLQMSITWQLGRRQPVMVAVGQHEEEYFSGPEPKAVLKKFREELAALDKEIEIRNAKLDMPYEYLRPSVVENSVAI
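Purified human 15hLO-1 (40 nM final) in 25 mM Hepes pH 7.5, 0.01% Triton X-100 was preincubated with compound 15 min at room temperature, then reacted 6 min with 50 uM arachidonic acid; hydroperoxide detected by Fe-XO, 573/405 nm absorbance ratio.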
* = called active by the depositor; ? = inconclusive; nt = no result shown; ! = not active in a repeat; [ ] = dose if it differs, or a comment. Compounds with a hit are over-represented: about 6% of the library has one in this group of screens. Unless noted, the call rests on the fitted dose curve; in most records, active means well fitted curve in the direction sought with a large enough effect; inconclusive means small, poorly fitted or top-dose-only effect, or another doubt; inactive means no such curve, though single readings can be large; an effect the other way counts as inactive or inconclusive. Unless noted, on the % scale 0 is the no-effect control and ±100 the full control effect; potency means the concentration at half of the fitted maximal effect.

SMILES | Tau fil binding | Pol III holo inh | ERK AVP inh | PK Bst | Luciferase inh | 15-hLO inh
COc1cc(C2C(C#N)=C(N)Oc3c2oc(CO)cc3=O)ccc1OC(C)C (configuration not stated) | -11.9% | -9.4% | -19.5% | >57 | -0.9% | 20µM*
COc1cc([C@H](O)C(=O)O)ccc1O | -1.0% | 17.9% | -3.4% | nt | 1.6% | 13.0%
Cc1ccc(CNC(=O)Nc2ccccc2)cc1 | 1.6% | -4.5% | -1.3% | nt | 12.6µM* | -0.5%
CC1(C)CC(=O)C2=C(C1)Oc1ncn(CCO)c(=N)c1C2c1ccccc1 (configuration not stated) | 14.0% | 0.8% | -15.7% | >57 | 1.4% | 7.9%
COC(=O)Cc1c(C)nc2nc(-c3cccnc3)[nH]n2c1=O | -0.6% | -1.1% | 1.8% | >57 | -10.3% | 0.8%
COCCn1c(=O)c(C)nc2cnc(N3CCN(C)CC3)nc21 | 9.4% | 0.9% | -7.3% | nt | 2.3%[11.4 µM] | -7.1%
CC(=O)Nc1c(Cl)n(C(C)=O)c2ccccc12 | 20µM* | -0.7% | -8.2% | nt | -1.5% | 5.5%
Cc1cccc(NC(=O)Cn2nnc(-c3cccs3)n2)c1C | 12.6µM* | -3.3% | -19.4% | >57 | -2.7% | -9.4%
COc1ccc(CC(=O)Nc2ccc(-c3nnc(-c4ccccc4)o3)cc2)cc1OC | 327.2% | -6.8% | 0.7% | >57 | 0.9% | -1.4%
O=C(NCc1ccc2c(c1)OCO2)c1c(F)c(F)c(F)c(F)c1F | -1.1% | -3.1% | 7.2% | 7.72* | 2.7% | 4.9%
CCCCC(=O)Nc1cccc(NC(=O)c2ccc3c(c2)OCO3)c1 | 25.4% | -2.2% | -2.7% | >57 | ? | -1.3%
Cc1cc(-c2ccccc2)c2c3c(cn2n1)c(=O)n(C)c(=O)n3C | 12.6µM* | 0.6% | ? | >57 | -0.5% | -1.2%
O=C(COc1ccc(Br)cc1CO)Nc1ccc(F)cc1 | -0.9% | -1.5% | 39.8µM* | nt | -1.7% | -18.5%
CC(=O)C1=C(C)Nc2cc(C(F)(F)F)ccc2S1 | 31.6µM* | -4.6% | -17.5% | nt | -0.8% | 12.6µM*
Cc1ccc(N2C(=O)C3C(C2=O)C2C=CC3C23CC3)cc1 (configuration not stated) | 5.7% | -1.1% | -5.5% | nt | 12.6µM* | 5.5%
O=C1OCCC1Sc1nc2ccccc2n1-c1ccccc1 (configuration not stated) | -20.5% | -4.5% | 15.8µM* | >57 | 1.4% | -0.9%
CN1CCN(c2ncc3nc(-c4cc(F)cc(F)c4)c(=O)n(CCc4ccccc4)c3n2)CC1 | 121.0% | 6.9% | 0.7% | nt | 1.6%[11.4 µM] | -5.6%
COc1ccc(OC)c([C@H]2Nc3ccccc3NC3=C2C(=O)CC(C)(C)C3)c1Br | -29.1% | 1.5% | nt | nt | -8.2%[11.4 µM] | nt
CCNc1ncc2nc(-c3cc(F)cc(F)c3)c(=O)n(C)c2n1 | -10.0% | -8.2% | 13.3% | nt | 0.4%[11.4 µM] | -15.7%
N[C@H](Cc1ccc(F)cc1)C(=O)O | -6.3% | 1.9% | 7.5% | nt | -0.1% | -1.2%
c1ccc2c3c([nH]c2c1)[C@@H]1[C@H]2CC[C@H]([C@H]4CCCN[C@H]42)N1CC3 | -28.4%[25.6 µM] | -6.0%[25.6 µM] | 5.7%[25.7 µM] | nt | 0.4%[25.5 µM] | -26.1%[25.6 µM]
CC[C@@H]1[C@H]2CCCCN3[C@@H]2[C@@H](C[C@H]3[C@@H]2C[C@H](C)C(=O)O2)[C@@H]2[C@H]1OC(=O)[C@H]2C | -22.1% | -8.7% | nt | nt | -0.5%[11.4 µM] | nt
Cc1cccc(Nc2n[nH]c(=S)s2)c1C | 3.9% | 5.0% | -5.9% | >57 | -4.5% | 10µM*
Cc1ccc2c(c1)C(=O)[C@@]1(O)CCN(c3ccccc3)C1=N2 | 25.1µM* | 1.9% | -4.5% | nt | 12.6µM* | -14.0%[25.6 µM]
C=C[C@@]1(C)CC(=O)[C@@]2(O)[C@@]3(C)[C@@H](O)CCC(C)(C)[C@@H]3[C@H](OC(=O)CCN(C)C)[C@H](OC(C)=O)[C@@]2(C)O1 | -26.8% | -0.9% | 1µM* | nt | -1.4% | -5.1%[25.6 µM]
SMILES | Tau fil binding | Pol III holo inh | ERK AVP inh | PK Bst | Luciferase inh | 15-hLO inh
COc1ccc(C(=O)Nc2c(F)c(F)c(F)c(F)c2F)c(OC)c1 | 27.8% | 3.5% | -12.4% | nt | 0.8% | -2.8%
CN(CC(=O)Nc1ccc2c(c1)OCCO2)S(=O)(=O)c1cccc2cccnc12 | -9.3% | 1.1% | -24.5% | nt | -16.6% | 2.8%
COC(=O)c1[nH]c2ccc(C)cc2c1NC(=O)CN1CCN(c2ccccc2)CC1 | 25.8% | 7.8% | 12.6µM* | >57 | -1.1% | -6.6%
O=C1C(Cl)=C(NCCN2CCOCC2)C(=O)c2ncccc21 | nt | nt | -77.3% | nt | nt | ?
CC(=O)NCCNc1ccnc(-c2ccccc2C)n1 | -6.6% | -6.2% | ? | nt | 1.2%[2.29 µM] | ?
COc1ccc(N2CCN(C(=O)C(Cc3ccccc3)n3cccc3)CC2)cc1 (configuration not stated) | 12.6µM* | 3.5% | 25.1µM* | nt | -0.8% | 25.1µM*
COc1ccc(C(=O)N2CCC3(CC2)CN(Cc2ccc(C#N)cc2)C3)cc1 | 0.7% | 1.2% | 21.7% | nt | -0.4%[11.4 µM] | 8.7%
COc1ccc(C2C(C#N)=C(N)Oc3cc(O)ccc32)cc1OC (configuration not stated) | 142.9% | 0.8% | ? | >57 | 3.8% | 10µM*
COc1cccc(C(=O)NC2CC3CCCC(C2)N3CC(=O)Nc2ccc(N(C)C)cc2)c1 (configuration not stated) | 12.6µM* | -2.9% | 2.9% | >57 | -4.8% | -9.3%
Cc1ccc(CCCC(=O)O)cc1C | 3.8%[11.4 µM] | 0.6%[11.4 µM] | -18.0%[11.5 µM] | nt | 0.6%[11.4 µM] | 6.1%[11.4 µM]
COC(=O)c1ccc(-c2nc3ccccc3o2)cc1 | -7.0% | -4.4% | -3.4% | nt | -5.6% | 7.1%
O=C(Nc1ccc2c(c1)OCCO2)c1ccco1 | 1.0% | -4.6% | 4.4% | nt | 10µM* | 4.7%
COC(=O)C1=C(C)NC(C)=C([N+](=O)[O-])[C@H]1c1ccccc1C(F)(F)F | 31.6µM* | 2.1% | 3.8% | nt | -0.6% | -5.3%[25.6 µM]
COc1cccc2c1C(=O)c1c(O)c3c(c(O)c1C2=O)C[C@@](O)(C(=O)CO)C[C@@H]3O[C@H]1C[C@H](N)[C@H](O)[C@H](C)O1 | nt | nt | ? | >25.6 | -13.4%[25.5 µM] | 10.4%
CC(=O)Nc1ccc(OC[C@@H](O)CNC(C)C)cc1 | 39.8µM*! | -1.6% | 4.1% | nt | -1.6% | ?
O=C(c1ccco1)[C@@H]1[C@@H]2C(=O)N(c3ccc(Br)cc3)C(=O)[C@@H]2C2c3ccccc3C=CN21 (some centres not stated) | 58.9% | -4.6% | -14.3% | 7.2* | -11.9% | -8.4%
CCOC(=O)c1c(N2C(=O)C3C4C=CC(O4)C3C2=O)sc2c1CCCC2 (configuration not stated) | 27.8% | 3.5% | 1.6% | nt | -0.4% | 7.94µM*
